Screening data: PubChem BioAssay, Buhrlage Lab, Dana-Farber Cancer Institute and Novartis Institutes for BioMedical Research (Cambridge, Mass)
Sampled rows, rich in hits. Any-hit rate of the full collection: about 14%.
USP30 inh: inhibitors of human USP30 deubiquitinase | purified USP30, Ub-rhodamine cleavage fluorescence | inhibition, % at 25 µM | AID 1645860 | Q70CQ3 | hit rate 5.3% among 47,000
USP8 inh: inhibitors of human USP8 deubiquitinase; P40818; purified USP8, Ub-rhodamine cleavage fluorescence, 30 min; inhibition, % at 20 µM; hit rate 4.2% among 47,000; AID 1645853
USP17 inh: inhibitors of human USP17 deubiquitinase; purified USP17, Ub-rhodamine cleavage fluorescence, 3 h; inhibition, % at 50 µM; hit rate 6.5% among 47,000; AID 1645855
Target sequence (A8MUK1 whole entry, looked up): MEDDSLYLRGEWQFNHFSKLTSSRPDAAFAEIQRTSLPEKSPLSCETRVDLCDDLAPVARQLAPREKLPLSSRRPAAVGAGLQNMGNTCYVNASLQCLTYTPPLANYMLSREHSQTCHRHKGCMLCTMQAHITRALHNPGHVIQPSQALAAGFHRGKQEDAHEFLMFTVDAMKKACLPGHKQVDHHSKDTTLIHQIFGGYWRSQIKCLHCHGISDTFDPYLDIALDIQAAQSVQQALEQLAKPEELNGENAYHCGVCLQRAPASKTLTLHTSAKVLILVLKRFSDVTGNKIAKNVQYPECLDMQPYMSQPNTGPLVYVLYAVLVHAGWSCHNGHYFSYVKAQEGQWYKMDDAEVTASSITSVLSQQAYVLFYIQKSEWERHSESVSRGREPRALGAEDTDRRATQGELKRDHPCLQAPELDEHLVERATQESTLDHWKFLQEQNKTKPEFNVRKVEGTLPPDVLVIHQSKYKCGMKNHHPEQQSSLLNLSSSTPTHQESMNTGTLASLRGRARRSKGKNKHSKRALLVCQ
USP10 inh: human USP10 deubiquitinase inhibition; purified USP10, Ub-rhodamine fluorescence, 60 min; Q14694; inhibition, % at 20 µM; hit rate 1.1% among 47,000
USP28 block: inhibitors of human USP28 deubiquitinase; purified USP28, Ub-rhodamine cleavage fluorescence, 30 min; hit rate 3% among 47,000; inhibition, % at 25 µM; Q96RU2; AID 1645857
Numbers stand for hits; - = inactive; . = no result given. Rule as the data show it: active = inhibition above about 30%; inactive = the rest.

SMILES | USP30 inh | USP8 inh | USP17 inh | USP10 inh | USP28 block
O=C(c1c(F)cccc1F)N1CCC(c2nc3c(nnn3Cc3ccc(F)cc3)c(=O)[nH]2)CC1 | - | - | - | - | -
NC(=O)C(OC(=O)CSc1ccccc1)c1ccccc1 (centres undefined) | 32 | - | - | - | -
CC(C)n1ncc2c(C(=O)NCCc3cccc(Cl)c3)cc(C3CC3)nc21 | - | - | . | - | 37.3
COc1cccc(CN2CCC([C@@H]3C[C@H](C(F)(F)F)n4ncnc4N3)CC2)c1 | - | - | - | - | -
CCC(C)NC(=O)[C@H](C)NC(=O)N1CCn2c1nc1ccccc12 (some centres undefined) | - | - | - | - | -
NCC(=O)N1CCCC2(Cc3ccccc3CN2S(=O)(=O)c2ccccc2)C1 (centres undefined) | 43.9 | - | - | - | -
COCCNC(=O)c1cc(-c2cn(-c3ccccn3)c(C)n2)n2ccccc12 | - | - | - | - | -
CCN1CCN(c2ccc(S(=O)(=O)N3CCCCC3)cc2NC(=O)/C=C/c2ccccc2)CC1 | - | - | - | - | -
Cc1cc(C2CCCN2C(=O)NC2CCCCC2)on1 (centres undefined) | - | - | - | - | -
CC(C)CC(=O)N1c2ccccc2NC2=C(C(=O)CC(C)(C)C2)C1c1ccco1 (centres undefined) | - | - | - | - | -
CCOc1ccc(CC(=O)N2CCC(c3onc4c3CCCC4)CC2)cc1 | - | - | - | - | -
CCc1ccccc1NC(=O)c1cc(-c2ccccn2)n[nH]1 | 38.1 | - | 73.2 | - | -
CCCn1c(NC(=O)Cc2ccc(OC)c(OC)c2)nc2ccccc21 | - | 64.3 | - | - | -
COc1cccc(N2C(=O)N(CC(=O)NCc3ccc(Cl)cc3)c3ccccc3S2(=O)=O)c1 | 43 | - | 79 | - | -
O=C(Nc1nc2c(Cl)c(Cl)ccc2s1)c1ccncc1 | - | - | - | - | -
O=C(c1ccn[nH]1)N1CCC(c2nc3ccccc3cc2C(=O)N2CCCC2)CC1 | - | - | - | - | -
Cc1ccc2[nH]c3c(=O)n(Cc4ccc(N(C)C)cc4)cnc3c2c1 | - | 88 | - | - | -
Cc1cc(Cl)ccc1NC(=O)c1cc(-c2ccncc2)n[nH]1 | 89.6 | - | 65.5 | - | 72.3
Cc1nc(SCC(=O)Nc2ccc(Cl)c(Cl)c2)c2oc3ccccc3c2n1 | - | - | - | - | -
O=C(c1ccc(Cl)c(S(=O)(=O)Nc2ccccc2C(=O)N2CCCC2)c1)N1CCCC1 | - | - | - | - | -
O=C(c1cc2c(s1)-c1ccsc1CC2)N1CCCCCC1 | 46.4 | - | 37.7 | - | -
O=C(Nc1ccc(F)cc1)c1cc2ccccc2[nH]c1=O | . | - | - | - | .
CCc1ccccc1NC(=O)CCc1c(C)nc2c(c1C)c(=O)n(C)c(=O)n2C | - | - | - | - | -
CC(=O)Nc1ccc(NC(=O)c2ccccc2-c2nc(-c3cccc(C)c3)no2)cc1 | - | - | - | - | -
O=c1c2[nH]c3ccc(Br)cc3c2ncn1CCO | - | - | - | - | -
SMILES | USP30 inh | USP8 inh | USP17 inh | USP10 inh | USP28 block
COc1ccc(OC)c(-c2nnc(-c3ccc(OCc4ccccc4)c(OC)c3)o2)c1 | - | - | - | - | -
CCOc1ccc(NC(=O)Cn2c(=O)n(CCC(=O)NCc3ccco3)c(=O)c3ccccc32)cc1 | - | 45 | 71 | 45 | -
O=C(NCc1ccccc1)Nc1cccc2ccccc12 | - | 95 | 84 | - | -
Cc1c(C(=O)NCc2ccc(OC(C)C)cc2)cc(-c2ccccc2)n1C | - | - | - | - | -
CN1CCN(Cc2cccnc2)C(=O)C12CCN(Cc1ccc[nH]1)CC2 | - | 40.3 | 46.5 | - | 54.5
Cn1cc(CN2CC[C@H]3C[C@H](C(=O)Nc4cccnc4)O[C@@H]3C2)cn1 | 37 | - | . | - | -
Cc1ccc(CNC(=O)N2CCC(c3nc(C(=O)N(C)C)c(C)o3)CC2)cc1 | 31 | - | - | - | -
COC(=O)c1ccc(N2CCN(C(=O)c3ccccc3)CC2)c(NC(=O)c2cc(OC)c(OC)c(OC)c2)c1 | - | - | - | - | -
O=C(NC1CCCC1)c1cccc(NC(=O)c2nsc3ccccc23)c1 | . | - | 31.5 | - | .
O=C(Cn1cnc2ccccc2c1=O)NC1CCCC1 | - | - | - | - | -
O=C(c1ccco1)N1CCN=C1SCc1ccccc1F | - | - | - | - | 75
CCCOc1ccc(C2C3=C(CC(C)(C)CC3=O)Nc3ccccc3N2C(=O)c2ccccc2)cc1OC (centres undefined) | 42 | - | - | - | -
COc1ccc(C2=Nc3ccccc3N3C(=O)c4c(ccc(OC)c4OC)C3C2)cc1 (centres undefined) | - | - | - | - | -
O=c1[nH]c2ccc(S(=O)(=O)N3CCN(Cc4ccccc4)CC3)cc2[nH]1 | - | - | - | - | -
CCN1C(=O)C[C@@H](C(=O)N2CCCN(C(C)=O)CC2)[C@@H]1c1ccccc1OC | - | - | - | - | -
c1ccc(-c2cnc([C@@H]3COCCN3Cc3csnn3)[nH]2)cc1 | - | - | - | - | -
CC1Oc2ccc(NC(=O)c3cccc(S(=O)(=O)N4CCc5ccccc5C4)c3)cc2NC1=O (centres undefined) | - | - | 31 | - | -
O=C(c1ccccc1F)N1CCCC(c2nnc3ccccn23)C1 (centres undefined) | - | - | - | - | -
O=C(CCCCn1c(=O)c2ccccc2n(CC(=O)NCCC2=CCCCC2)c1=O)NCc1ccco1 | - | 42 | - | - | -
O=C(Nc1ccc2c(c1)OCO2)C1CCN(Cc2nc3ccccc3s2)CC1 | - | - | - | - | 70
c1cc2c(cc1-c1noc(C3CCOC3)n1)nnn2CCN1CCCCC1 (centres undefined) | - | - | - | - | -
COc1ccc(C(=O)Cn2nnc(-c3ccccc3NC(=O)c3ccncc3)n2)cc1 | - | - | - | - | -
COc1cc(OC)cc(C(=O)NC(C(=O)OCC(=O)c2c[nH]c3ccccc23)C(C)C)c1 (centres undefined) | - | - | - | - | -
Cc1ccc(N(CC(=O)NCCN2CCOCC2)S(C)(=O)=O)cc1C | - | - | - | - | -
CCn1c(/C=C/c2ccccc2)nnc1SCC(N)=O | - | - | - | - | -
SMILES | USP30 inh | USP8 inh | USP17 inh | USP10 inh | USP28 block
CC(=O)N1CCc2cc(S(=O)(=O)NCCC(=O)Nc3cccc(C)c3C)ccc21 | 63.7 | - | 33.7 | - | -
CCOC(=O)c1cnc(Nc2ccccc2OCC)c2ccccc12 | - | 60.3 | - | - | -
Cc1cnc(C(=O)N2CCC[C@@H]3NC(=O)c4ccccc4OCC/C=C/C[C@@H]32)cn1 | - | - | - | - | 45.0
Nc1nc(/C=C/c2ccc(Br)cc2)nc(-c2ccccc2O)n1 | - | - | - | - | -
CCC(C)[C@H](NC(=O)N1CCn2c1nc1ccccc12)C(=O)NCCC1=CCCCC1 (some centres undefined) | - | - | 36 | - | -
COc1cccc(N2CC(=O)Nc3c(oc4nc(-c5ccccc5)cc(C)c34)C2=O)c1 | 37 | 32 | - | - | -
